Experimental data reported in PubChem BioAssay.
The source made the active and inactive calls.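 How the source made its calls, unless noted: active means fluorescence slope after compound addition differing from the mean of all screened samples at 99.7% confidence, in either direction; inactive means the rest.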

Legend:
[1] = inhibitors of TNFa-induced NFkB p65 translocation, primary screen, imaging, HUVEC, MLSMR starter and 10KST1 sets (AID 438;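 active means inhibition above 20% together with a positive visual image hit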;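 further: compound added about 3h40 before a 20 min TNFalpha stimulation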;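 on inhibition: signal is the nuclear over cytoplasmic p65 intensity ratio per well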); settings: HUVEC TNFa-induced p65 nuclear translocation; cell count: measured here: nuclei count (cytotoxicity indicator), at 2.08 µM; inhibition: at 2 µM, stronger effect = higher value, 0% TNFa-plus-vehicle, 100% no-TNFa wells
[2] = inhibitors of mutant huntingtin aggregation, primary screen, imaging, exon1htt(103Q)mCFP cells, high-content imaging (AID 483;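 active means visual image review flags a hit and inhibition of aggregation exceeds 20%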;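 further: compound exposure lasted 3 days before fixation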;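 on nuclei count: percent of the per-plate median nuclei count of sample wells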); settings: exon1htt(103Q)mCFP cell line, aggregate imaging, at 2 µM; inhibition of aggregation: stronger effect = higher value; nuclei count: measured here: cell count, toxicity
[3] = inhibitors of E-selectin induction by TNFa, primary screen, imaging, HUVEC, immunofluorescence, MLSMR starter and 10KST1 sets (AID 487;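 active means visually confirmed hit in the image check and inhibition above 20%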;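 on inhibition: signal is fraction of cell area covered by stained E-selectin grains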;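 on nuclei count: 100% = median nuclei count of all wells on the same plate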); settings: HUVEC TNFalpha-induced E-selectin immunofluorescence imaging, at 2 µM; inhibition: stronger effect = higher value; nuclei count: measured here: cell number, toxicity
[4] = target: Voltage-gated potassium channel subunit beta-2 (Rattus norvegicus) (UniProt P62483); test: KvBeta enzyme negative modulators, primary screen, biochemical, NADPH fluorescence (AID 622;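 active means fluorescence slope higher than the sample average by over 3 SD, cut at about -0.22 in these data, passing the limit was not always enough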;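 further: slope of raw intensity against log time taken from 70 to 1610 s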); settings: recombinant KvBeta, 4-cyanobenzaldehyde reduction, at 10 µM, stronger effect = higher value
[5] = target: Voltage-gated potassium channel subunit beta-2 (Rattus norvegicus) (UniProt P62483); test: KvBeta positive modulators, primary screen, biochemical, NADPH fluorescence (AID 623;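 active means NADPH fluorescence slope more negative than the mean of all samples by about 3 SD, 99.7% confidence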;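 further: fluorescence intensity change per second fitted from 20 to 320 s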); settings: Recombinant KvBeta, NADPH fluorescence decrease slope, 10 min; at 10 µM; stronger effect = lower value
[6] = target: Alpha-2C adrenergic receptor (Homo sapiens) (UniProt P18825); test: modulators of alpha2C/GIRK thallium flux, primary screen, cell-based, HEK293 alpha2C/GIRK1/2 (AID 624); settings: thallium flux BTC fluorescence, at 10 µM, actives lie on both sides;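 further: slope of fluorescence ratio to pre-addition baseline per second over 15 to 24 s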
[7] = inhibitors of Sendai virus-induced IRF3 signaling, primary screen, TLR/RLR signaling modifier project, cell-based, Sendai virus stimulus, luciferase, 10K MLSCN set (AID 602276;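 active means inhibition at or above 50% at 10 µM; inactive means inhibition below 50%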;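 further: firefly luciferase from ISG56 promoter only with Renilla not read in this screen; 0% = Sendai virus plus DMSO and 100% = medium plus DMSO without virus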); settings: HEK293 RL24 IRF3 luciferase reporter, at 10 µM, stronger effect = higher value
[8] = inhibitors of poly I:C-induced TLR3 signaling, primary screen, cell-based, poly I:C stimulus, luciferase, 10K MLSCN set (AID 602277;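 active means inhibition of the reporter signal at or above 50%; inactive means inhibition below 50%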); settings: HEK293-TLR3 RL24 IRF3 luciferase reporter, at 10 µM, stronger effect = higher value

Chain of Alpha-2C adrenergic receptor (Homo sapiens) (P18825 whole entry, looked up): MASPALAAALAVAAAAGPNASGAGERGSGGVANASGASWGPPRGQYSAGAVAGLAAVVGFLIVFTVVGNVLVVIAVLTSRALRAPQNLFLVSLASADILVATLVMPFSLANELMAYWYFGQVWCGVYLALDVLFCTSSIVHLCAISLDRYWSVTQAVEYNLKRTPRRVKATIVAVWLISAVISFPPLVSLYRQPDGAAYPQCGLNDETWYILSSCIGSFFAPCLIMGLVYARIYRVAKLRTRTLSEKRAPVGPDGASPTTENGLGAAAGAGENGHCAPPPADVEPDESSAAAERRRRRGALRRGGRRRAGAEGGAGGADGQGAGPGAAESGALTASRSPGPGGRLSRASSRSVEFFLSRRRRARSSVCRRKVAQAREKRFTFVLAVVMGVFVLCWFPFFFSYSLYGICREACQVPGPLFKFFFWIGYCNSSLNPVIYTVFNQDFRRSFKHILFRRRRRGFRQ
Chain of Voltage-gated potassium channel subunit beta-2 (Rattus norvegicus) (P62483 whole entry, looked up): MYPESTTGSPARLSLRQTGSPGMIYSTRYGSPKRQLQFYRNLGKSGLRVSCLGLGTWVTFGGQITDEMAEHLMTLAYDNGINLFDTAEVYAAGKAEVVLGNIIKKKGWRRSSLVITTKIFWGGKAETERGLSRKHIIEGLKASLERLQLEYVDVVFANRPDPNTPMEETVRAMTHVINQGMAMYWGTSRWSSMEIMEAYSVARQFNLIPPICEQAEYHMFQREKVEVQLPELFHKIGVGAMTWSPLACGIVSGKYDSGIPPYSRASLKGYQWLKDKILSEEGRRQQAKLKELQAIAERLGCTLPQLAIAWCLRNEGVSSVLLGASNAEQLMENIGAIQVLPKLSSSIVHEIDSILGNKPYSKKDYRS

| Structure (SMILES) | cell count [1] | inhibition [1] | inhibition of aggregation [2] | nuclei count [2] | inhibition [3] | nuclei count [3] | fluorescence slope [4] | NADPH fluorescence slope [5] | slope [6] | inhibition [7] | inhibition [8] |
| --- | --- | --- | --- | --- | --- | --- | --- | --- | --- | --- | --- |
| Nc1cc(=O)[nH]c(SCC(=O)Nc2ccc(Br)cc2)n1 | 825 | 8.2% (inactive) | -2.2% (inactive) | 108% | 18.9% (inactive) | 128% | -0.507 (inactive) | 4.3e-05 (inactive) | 0.00582 (inactive) | 1.99% (inactive) | 4.12% (inactive) |
| CCOc1ccc(Nc2nc(Cc3nnc(SCC(N)=O)o3)cs2)cc1 | 453 | 6.7% (inactive) | -0.8% (inactive) | 104% | – | 154% | -0.608 (inactive) | -2.2e-05 (inactive) | 0.00638 (inactive) | 9.26% (inactive) | 14% (inactive) |
| Cc1c(C(=O)OCC(C)(C)CN(C)C)oc2ccccc12 | 428 | -3.3% (inactive) | -15.2% (inactive) | 107% | -39.5% (inactive) | 118% | -0.328 (inactive) | 2.8e-05 (inactive) | 0.00529 (inactive) | -31.4% (inactive) | -27.6% (inactive) |
| CCOC(=O)C1CCN(c2c(Nc3ccc4c(c3)OCCO4)c(=O)c2=O)CC1 | 789 | 4.6% (inactive) | 0.6% (inactive) | 106% | -129% (inactive) | 125% | -0.622 (inactive) | 2.4e-05 (inactive) | 0.0056 (inactive) | 44% (inactive) | 27.5% (inactive) |
| COc1ccc(-c2nnc(SCC(=O)NC(=O)NCc3ccco3)o2)cc1 | 417 | 5.6% (inactive) | -7.4% (inactive) | 102% | – | 157% | -0.455 (inactive) | 9.2e-05 (inactive) | 0.00577 (inactive) | 18.6% (inactive) | 24.4% (inactive) |
| COc1ccccc1S(=O)(=O)Cc1ccc(C(=O)NCCN2CCCCCC2)o1 | 522 | 13.4% (inactive) | 15.2% (inactive) | 91.6% | 9% (inactive) | 81.1% | -0.588 (inactive) | -3.5e-05 (inactive) | 0.00667 (inactive) | 11% (inactive) | 39.3% (inactive) |
| O=C(CCn1c(=O)sc2ccccc21)Nc1nccs1 | 575 | -22.3% (inactive) | 4.1% (inactive) | 65.7% | -53% (inactive) | 98.6% | -0.618 (inactive) | 3e-05 (inactive) | 0.00595 (inactive) | -21.2% (inactive) | -66.6% (inactive) |
| C/C=C(\CS(=O)(=O)c1ccccc1)S(=O)(=O)c1ccccc1 | 167 | 2.2% (inactive) | 9.7% (inactive) | 101% | -49.3% (inactive) | 73% | -0.508 (inactive) | -1.7e-05 (inactive) | 0.00524 (inactive) | 19.1% (inactive) | 21.9% (inactive) |
| COCC(=O)N(Cc1cc2cc(OC)ccc2[nH]c1=O)c1ccccc1 | 412 | 4.3% (inactive) | 1.5% (inactive) | 106% | -47.1% (inactive) | 113% | -0.453 (inactive) | -5.4e-05 (inactive) | 0.00281 (inactive) | 5.46% (inactive) | 19% (inactive) |
| COc1ccccc1CNC(=O)N[C@@H](Cc1ccccc1)C(=O)O | 602 | 0.9% (inactive) | -15.9% (inactive) | 107% | 31.9% (inactive) | 99.5% | -0.6 (inactive) | -5.1e-05 (inactive) | 0.00621 (inactive) | 12.8% (inactive) | 22.6% (inactive) |
| CCOC(=O)Cc1c(C)c2c(O)cc(O)cc2oc1=O | 450 | 9% (inactive) | -19.7% (inactive) | 111% | – | 150% | -0.0503 (inactive) | 6.3e-06 (inactive) | 0.00591 (inactive) | 15.2% (inactive) | 9.57% (inactive) |
| Cc1cccc(CCNC(=O)CCc2nc(-c3ccccc3F)no2)c1 | 357 | 2.8% (inactive) | -1.1% (inactive) | 101% | -2.7% (inactive) | 114% | -0.415 (inactive) | -2.4e-05 (inactive) | 0.00305 (inactive) | -0.595% (inactive) | 2.35% (inactive) |
| NCCCCCc1nnc(SC/C=C/c2ccccc2)o1 | 396 | -9.8% (inactive) | 3% (inactive) | 69.1% | 20.9% (inactive) | 94% | -0.488 (inactive) | -4.2e-05 (inactive) | 0.00602 (inactive) | 14.3% (inactive) | 12.7% (inactive) |
| O=C(C1CCN(c2nnc(-n3cccc3)s2)CC1)N1CCOCC1 | 661 | -2.9% (inactive) | 6.4% (inactive) | 123% | -50.3% (inactive) | 102% | -0.418 (inactive) | -4.1e-05 (inactive) | 0.00592 (inactive) | 7.65% (inactive) | 18% (inactive) |
| O=C1CCc2cc(S(=O)(=O)N3CCC(C(=O)Nc4nccs4)CC3)ccc2N1 | 821 | 3.9% (inactive) | -29.1% (inactive) | 105% | -38.5% (inactive) | 102% | -0.593 (inactive) | -4.4e-05 (inactive) | 0.00714 (inactive) | 18.5% (inactive) | 28.2% (inactive) |
| N#CC1=C(N)C(C#N)(C#N)[C@H](c2ccsc2)[C@H]2COCC=C12 | 337 | 5.5% (inactive) | 1.7% (inactive) | 98.1% | 8.2% (inactive) | 93.1% | -0.538 (inactive) | 2.1e-05 (inactive) | 0.00495 (inactive) | 16.8% (inactive) | 25.2% (inactive) |
| Cc1ccccc1-n1c(=O)c2ccccc2n2nnnc12 | 789 | -6.4% (inactive) | -0.5% (inactive) | 125% | -23.1% (inactive) | 103% | -0.517 (inactive) | 2.5e-05 (inactive) | 0.00577 (inactive) | -17% (inactive) | -4.05% (inactive) |
| CC(=O)c1cccc(S(=O)(=O)N2CCC(n3nnc4cc(F)ccc43)CC2)c1 | 598 | 2.7% (inactive) | 3.8% (inactive) | 90.5% | -14.7% (inactive) | 93.6% | -0.4 (inactive) | 2.2e-05 (inactive) | 0.00694 (inactive) | -0.237% (inactive) | 31.4% (inactive) |
| Cc1cccc(NC(=O)CSc2nnc(-c3ccccc3C)o2)c1 | 414 | 0.8% (inactive) | -0.2% (inactive) | 92% | – | 116% | -0.32 (inactive) | -4.9e-05 (inactive) | 0.00441 (inactive) | -55.2% (inactive) | -86.9% (inactive) |
| CCCCn1nnc(NC(=O)c2cc3ccccc3o2)n1 | 615 | 2.2% (inactive) | 3.5% (inactive) | 106% | -13.4% (inactive) | 90.8% | -0.468 (inactive) | 1.2e-05 (inactive) | 0.00257 (inactive) | -19% (inactive) | -27.4% (inactive) |
| CCN(CC)S(=O)(=O)c1ccc(NC2CCCc3ccccc32)nc1 (stereo unspecified) | 451 | 7.1% (inactive) | 15.4% (inactive) | 103% | – | 163% | -0.594 (inactive) | -3e-05 (inactive) | 0.00558 (inactive) | 11.9% (inactive) | 17.1% (inactive) |
| Cn1c(=O)c2c(nc(NCCNC(=O)c3ccco3)n2Cc2ccccc2Cl)n(C)c1=O | 424 | 7.1% (inactive) | 1.7% (inactive) | 98.3% | – | 136% | -0.354 (inactive) | -2.6e-05 (inactive) | 0.00598 (inactive) | -7.85% (inactive) | 2.32% (inactive) |
| O=C(Sc1nnnn1C1CCCCC1)c1cccs1 | 242 | 13.8% (inactive) | 7.4% (inactive) | 91.3% | -291% (inactive) | 129% | -0.317 (inactive) | 1.5e-05 (inactive) | 0.00618 (inactive) | 15.9% (inactive) | 13.5% (inactive) |
| COc1cc(NC(=O)Cc2ccccc2OC)cc(OC)c1 | 575 | -4.8% (inactive) | 9.8% (inactive) | 81.8% | -96.9% (inactive) | 87.6% | -0.452 (inactive) | -2e-05 (inactive) | 0.00483 (inactive) | -19% (inactive) | -15% (inactive) |
| COc1ccc2nc3oc(C(=O)N4CCCCC4)cc3cc2c1 | 194 | 1.8% (inactive) | -10.4% (inactive) | 105% | -13.7% (inactive) | 112% | -0.0908 (inactive) | -2.5e-05 (inactive) | 0.00338 (inactive) | -36.8% (inactive) | -132% (inactive) |
| CCOc1ccc(NC(=O)CN(C)CC(=O)NC2CCCc3ccccc32)cc1OCC (stereo unspecified) | 451 | 14.9% (inactive) | -6.5% (inactive) | 110% | 10.8% (inactive) | 100% | -0.288 (inactive) | -1.1e-05 (inactive) | 0.00604 (inactive) | 8.91% (inactive) | 26.6% (inactive) |
| Cn1cnc(S(=O)(=O)NCc2cccs2)c1 | 417 | 10.8% (inactive) | -26.8% (inactive) | 101% | -43.8% (inactive) | 132% | -0.541 (inactive) | 3.3e-05 (inactive) | 0.00567 (inactive) | -2.25% (inactive) | 6.69% (inactive) |
